Measurements as given in PubChem BioAssay (EPA / NIEHS).
The source made the active and inactive calls. How the source made its calls: active means hit-call score of the fitted dose curve at least 0.9, where 1 is the maximum; inactive means score below 0.9.

Each molecule was assayed on ABC Transporter (ABCB11), ABCB11 (gene 8647) (assay: LTEA_HepaRG_ABCB11: Life Technologies and Expression Analysis (LTEA) Assay for ABC Transporter (ABCB11) using HepaRG (AID 2283463)). Conditions: mRNA level, 48 h; actives raise or lower the signal.
Description: LTEA_HepaRG is a cell based, multiplexed-readout assay that uses HepaRG, a human liver cell line, with measurements taken at 48 hours after chemical dosing on a 96-well plate.LTEA_HepaRG_ABCB11 is one of 102 assay component(s) measured in the LTEA HepaRG cell culture assay. It is a marker of Steatosis/NR mediated transport.Data from the assay component LTEA_HepaRG_ABCB11 was analyzed into 1 endpoint. This assay endpoint, LTEA_HepaRG_ABCB11, was analyzed with bidirectional fitting relative to DMSO as the negative control and baseline of activity. Using a type of inducible reporter, measures of mRNA induction for gain or loss-of-signal activity can be used to understand regulation of transcription factor activity. To generalize the intended target to other relatable targets, this assay endpoint is annotated to the transporter intended target family, where the subfamily is ABC transporter.
A total of 1060 chemcials from the ToxCast library were tested in eight-point concentration-response experiments. Cell culture and cytotoxicity assays were conducted at Thermo Fisher Scientific's Custom Services facility (Madison, WI). A single lot of human HepaRG cells (Thermo Fisher Scientific, Frederick, MD) was used for the cell culture experiments. 96-well format collagen type I coated plates of human HepaRG cells were prepared using established methods. Briefly, cryopreserved HepaRG cells were thawed, plated at a density of approximately 100,000 cells/well in HepaRG Thaw, Plate, and General Purpose media (HPRG770, Thermo Fisher Scientific), and incubated for 48 hours. 0.5% DMSO was selected as vehicle control to balance the requisite need of DMSO in HepaRG cultures to maintain differentiation (for example, baseline metabolism, proportions of hepatocytes vs. cholangiocytes), while enabling further hepatic receptor pathway activation (for example, PXR and CAR) in response to chemical exposure. 48 hours after plating, the culture medium was replaced with HepaRG Serum-Free Incudtion Media. Cells were exposed to each test chemical in duplicate and maintained in CO2 incubators for another 48 hours. Chemical plates were thawed to room temperature and 200x concentrations of treatment groups were prepared. 8-point conentration-reponse curves were made with the highest exposure at 100 uM, followed by half-log dilutions, all in 0.5% DMSO. Each test plate contained variouse controls, induction positive controls (1mM phenobarbital), cytotoxicity positive controls ([…] aflatoxin B1), vehicle controls (0.5% DMSO), and total lysis controls (0.5% DMSO). Cell morphology images were taken using an Essen IncuCyte FLR automated microscope, with six 96-well plates imaged in about 24 minutes. Images were captured and exported and JPEG files. Spent culture media was transfered to black-well plates for the LDH assay, and remaining media was sorted at -80 C for later use. Cells were treated with RLT buffer and frozen until shipped for gene expression analysis. Total RNA was isolated from the cell suspension in 75 uL of Buffer RLT (Qiagen, Germantown, MD 20874) by Quintiles/Expression Analysis (Durham, NC) using a custom isolation procedure. Total RNA from each plate well was transferred to a preamplification plate. Fluidigm's 96.96 Dynamic ArrayTM (Fluidigm, Amsterdam, the Netherlands) technology was used for gene expression analyses by quantitative reverse transcription polymerase chain reaction (qRT-PCR, performed by Quintiles/Expression Analysis, Durham, NC)89. Standard TaqManTM Assays (Applied Biosystems/ThermoFisher Scientific, Foster City, CA) were used to assess the expression of 93 genes selected based on their selectivity and sensitivity to important hepatic receptors known to be modulated by environmental chemicals; importance in human hepatocyte functionality; and hepatotoxicity. […]

outcome, inactive:
CCCCCCCCCCCCCCC
O=C(c1ccccc1)c1ccccc1
OCC(CO)(CBr)CBr
CCCCC=O
CCCCC(CC)C(=O)O (centres undefined)
O=C1NS(=O)(=O)c2ccccc21
CN(C)CCOC(c1ccccc1)c1ccccc1
CC(=O)Nc1ccc(O)cc1
CCC(C)c1ccccc1O (centres undefined)

AC50, active:
CCCCc1oc2ccccc2c1C(=O)c1cc(I)c(OCCN(CC)CC)c(I)c1 52.1 µM
N=C(N)c1ccc(OCCCCCOc2ccc(C(=N)N)cc2)cc1 4.37 µM
O=C(CCCN1CCC(O)(c2ccc(Cl)cc2)CC1)c1ccc(F)cc1 80.1 µM
Cc1[nH]nc2c1N=C(c1ccccc1Cl)c1cc([N+](=O)[O-])ccc1N2 8.72 µM
CN(Cc1cnc2nc(N)nc(N)c2n1)c1ccc(C(=O)N[C@@H](CCC(=O)O)C(=O)O)cc1 0.206 µM
